Most compounds without a hit are left out; they make up all but 11% or so of the library.
CBFb-RUNX1 inh = qHTS Assay for Compounds Blocking the Interaction Between CBF-beta and RUNX1 for the Treatment of Acute Myeloid Leukemia; 230,000 tested, under 10 active; AlphaScreen CBFb-His/RUNX1-biotin binding, biochemical; Potency, µM (titrated, usually from 59.8 µM), without a hit: top-dose activity, negative = inhibition, hits mostly inhibitors; also: % of control where 0% means no effect
Target sequence (Q01196 whole entry, looked up): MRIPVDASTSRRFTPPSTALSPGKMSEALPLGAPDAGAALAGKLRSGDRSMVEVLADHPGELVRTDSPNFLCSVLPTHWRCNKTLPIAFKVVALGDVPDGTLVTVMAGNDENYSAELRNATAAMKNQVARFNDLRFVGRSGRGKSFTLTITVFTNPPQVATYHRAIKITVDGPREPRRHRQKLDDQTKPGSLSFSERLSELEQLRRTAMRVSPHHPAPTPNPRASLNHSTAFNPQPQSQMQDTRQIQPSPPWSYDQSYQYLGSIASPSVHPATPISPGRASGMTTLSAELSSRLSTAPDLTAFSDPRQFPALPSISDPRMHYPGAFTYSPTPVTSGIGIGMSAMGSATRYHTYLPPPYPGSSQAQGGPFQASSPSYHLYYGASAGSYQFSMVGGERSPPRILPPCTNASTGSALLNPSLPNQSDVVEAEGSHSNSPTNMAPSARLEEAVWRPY
Target sequence (Q13951 whole entry, looked up): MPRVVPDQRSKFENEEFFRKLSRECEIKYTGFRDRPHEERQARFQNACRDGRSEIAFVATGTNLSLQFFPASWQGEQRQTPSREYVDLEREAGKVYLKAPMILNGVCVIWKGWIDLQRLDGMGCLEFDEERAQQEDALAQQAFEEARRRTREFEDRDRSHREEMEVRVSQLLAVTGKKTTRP
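Read-out: AlphaScreen. Format: His-CBF-beta with biotinylated RUNX1 (30 nM each) preincubated 20 min, compound 15 min, Ni-chelate plus streptavidin beads 90 min; room temperature throughout.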
ALDH1A1 inh = qHTS Assay for Inhibitors of Aldehyde Dehydrogenase 1 (ALDH1A1). Aldehyde dehydrogenase 1A1 (Homo sapiens), P00352. Purified ALDH1A1, NADH fluorescence, propionaldehyde substrate. Potency, µM (highest dose often 75.3 µM), for inactives: at the highest dose activity, negative = inhibition, actives largely listed as inhibitors. 7.3% of 220,000 active. AID 1030, 2008; active = well fitted inhibition curve with a large enough effect, not every such curve was filed as active; inconclusive = small, poorly fitted or top-dose-only effect, or another doubt; inactive = no such curve, though single readings can be large or run the other way;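 also: potency is read from the fitted curve at half-maximal effect; plate controls were no enzyme wells and a reference inhibitor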
HTT aggregate = qHTS Multiplex Assay to Identify Dual Action Probes in a Cell Model of Huntington: Aggregate Formation (GFP) | PC12 HttQ103-GFP aggregates, Acumen cytometry, 40 h | Potency, µM (series often up to 46.1 µM), for the others: at the top dose activity change, negative = inhibition, most hits filed as inhibitors | 1.1% of 220,000 active | AID 1688, 2009; also: potency is read from the fitted curve at half-maximal effect; % is scaled to controls: 0 for no effect and ±100 for the full control effect; nearly all actives have a fitted effect of over 60% in size
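PC12/HTTQ103-GFP, ecdysone-inducible; teb 100 nM; cpd qHTS titration; GFP aggregates read on laser cytometer, Ex 488/Em 500-530 nm.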
HPGD inh = qHTS Assay for Inhibitors of HPGD (15-Hydroxyprostaglandin Dehydrogenase) | 15-hydroxyprostaglandin dehydrogenase [NAD(+)] (Homo sapiens), P15428 | purified HPGD, NADH fluorescence kinetic, PGE2 substrate | Potency, µM, inactives show at the highest dose activity change, negative = inhibition, usual class: inhibitors | 4.3% of 150,000 active; active = well fitted inhibition curve with a large enough effect, not every such curve was filed as active; inconclusive = small, poorly fitted or top-dose-only effect, or another doubt; inactive = no such curve, though single readings can be large or run the other way; also: potency is read from the fitted curve at half-maximal effect; % is scaled to controls: 0 for no effect and ±100 for the full control effect
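20 nM HPGD preincubated 15 min at room temperature with compound in 50 mM Tris-HCl pH 8, 0.01% Tween 20. Started with 1 mM NAD+ and 30 uM prostaglandin E2; NADH fluorescence (360/450 nm) read 5 times over 30-s intervals, last minus first.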
HTT cytoprotect = qHTS Multiplex Assay to Identify Dual Action Probes in a Cell Model of Huntington: Cytoprotection (ATP); PC12 HTT-Q103 induced, cytoprotection, ATP luminescence, 40 h; Potency, µM (highest dose often 56.4 µM), inactives show cytoprotection (ATP increase), most hits filed as activators; 0.14% of 230,000 active; AID 1471, 2008; also: potency is read from the fitted curve at half-maximal effect; % of control where 0% means no effect; nearly all actives have a fitted effect of over 45% in size
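Compounds added alongside 100 nM tebufenozide, which induces toxic Q103 huntingtin exon 1-GFP in stable PC12 cells; surviving cells quantified by luminescent ATP measurement. Medium: phenol red-free DMEM, 5% equine and 5% calf serum.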
PNC inhibitor = High Content Assay for Compounds that inhibit the Assembly of the Perinucleolar Compartment; activity change (PNC), negative = inhibition, % at 10 µM; 3.1% of 140,000 active; PC3M PTB-GFP, PNC prevalence imaging, 16 h; hits give low values;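 active = readout at or below -70, meaning at least 70% loss of cells showing the perinucleolar compartment, a nuclear body marking cancer cells; inconclusive = readout between -30 and a set limit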;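 also: plate controls were DMSO wells for no effect and camptothecin positive control wells for full effect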
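Read-out is percentage of cells bearing a perinucleolar compartment, from automated 20x imaging of fixed, Hoechst-stained PC3M PTB-GFP cells. Cells were seeded 4 h, then exposed 16 h to compound (23 nl of library stock) in duplicate plates.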
Starred values were filed as active, the others as inactive; ? = inconclusive; . = not tested or not shown; [ ] = another dose, or the depositor's remark. Unless noted, calls follow the shape of the dose curve; as a rule, active = well fitted curve in the direction sought with a large enough effect; inconclusive = small, poorly fitted or top-dose-only effect, or another doubt; inactive = no such curve, though single readings can be large; an effect the other way counts as inactive or inconclusive.

SMILES	CBFb-RUNX1 inh	ALDH1A1 inh	HTT aggregate	HPGD inh	HTT cytoprotect	PNC inhibitor
O=C(O)CSCCc1ccccc1	.	12%[13.5 µM]	.	2%	-22%[10 µM]	.
CCOC(=O)N1CCN(C(=O)c2cnn3c(C)c(Cc4ccc(C)cc4)c(C)nc23)CC1	3%	25µM*	0%	.	5%	-7
COCCNc1nc(CSc2ccccc2)nc2sc(C)c(C)c12	?	?	?	.	4%[10 µM]	-86*
Clc1cccc(COn2c(-c3ccc(Cl)cc3Cl)nc3ncccc32)c1	-4%	1%	-12%	6%	0%	-17
NCCCC[C@H](NC(=O)[C@@H](Cc1ccccc1)NC(=O)[C@H](Cc1c[nH]c2ccccc12)NC(=O)[C@@H](CCCCN)NC(=O)[C@@H](Cc1c[nH]c2ccccc12)NC(=O)[C@@H](N)Cc1cnc[nH]1)C(N)=O	11%	.	.	.	.	.
NC(=O)c1sc2nc(N3CCCCC3)c3c(c2c1N)CCCC3	6%	?	?	?	3%[10 µM]	-16
CC(C)(Oc1ccc(Cl)cc1)C(=O)NCc1ccco1	1%	13µM*	?	-21%	-6%	?
CC[C@@H](Nc1ncnc2nc[nH]c12)C(=O)O	.	-17%[13.5 µM]	.	1%	-10%[10 µM]	.
COc1ccccc1CNC(=O)c1cccc(C)c1[N+](=O)[O-]	0%	-1%	-7%	18µM*	-14%[10 µM]	-15
O=c1c(Cl)cc(Cl)nn1-c1ccccc1	0%	32µM*	18µM*	-17%	24%[10 µM]	?
CCNC(=O)[C@H](C)/C=C/C(NC(=O)OCc1ccccc1)c1ccc(C(=O)OC)cc1 (some centres not stated)	12%	-13%	.	-8%	6%	.
Cc1ccc(C(=O)NNC(=O)CCCN2C(=O)/C(=C/c3ccccc3Cl)SC2=S)cc1	-5%	-1%	35µM*	-5%	.	?
CCOC(=O)c1c(-c2ccccc2Cl)csc1NC(=O)c1cc(S(=O)(=O)N2CCOCC2)ccc1C	6%	?	-2%	?	11%[10 µM]	-11
CCCc1nc(N2CCN(S(=O)(=O)c3ccc(Cl)cc3)CC2)c2c(C)c(C)sc2n1	6%	-4%	-17%[9.22 µM]	.	13%[10 µM]	.
Cc1ccc(C2=C(Cl)C(=O)C(c3ccc(C)cc3)=C(Cl)C2=O)cc1	.	-3%[13.5 µM]	.	2.2µM*	9%[10 µM]	.
O=S(=O)(C/C(=C/CO)S(=O)(=O)c1ccccc1)c1ccccc1	1%	13µM*	?	-5%	16%[0.074 µM]	-95*
O=C(CCc1[nH]c2ccccc2c1Sc1ccccc1)NCCO	?	-5%	10%	-26%	-3%[10 µM]	?
Clc1ccc(-n2ncc3c(NCc4cccs4)ncnc32)cc1	0%	1.6µM*	?	0%	-33%	?
CCCCN(c1ccccc1)c1ncnc(N)c1[N+](=O)[O-]	1%	-3%	7.1µM*	-4%	13%	3
CCOC(=O)c1c(NC(=O)Cn2nc(C(F)F)cc2C(F)F)sc(C)c1C	-5%	?	-13%	?	-7%	37
CC(=O)OCC1=C[C@H]2[C@@H]3C(C)(C)[C@]3(OC(C)=O)C[C@@H](C)[C@]2(O)[C@@H]2C=C(C)C(=O)[C@@]2(O)C1	20%	.	.	.	.	.
COc1ccc(OCC(O)CNS(=O)(=O)c2cccc(Cl)c2)cc1 (configuration not stated)	1%	10µM*	-4%[9.22 µM]	.	-15%[10 µM]	.
C[C@H]1C[C@H]2[C@H]3CCC4=CC(=O)C=C[C@@]4(C)[C@]3(F)[C@H](O)C[C@]2(C)[C@@]1(O)C(=O)COP(=O)(O)O	.	18%[13.5 µM]	.	-1%	-22%[10 µM]	.
O=C(COC(=O)CN1C(=O)C(=O)c2ccccc21)OCN1C(=O)c2ccccc2C1=O	17%	0.089µM*	3%	-26%	4%[10 µM]	0
CCOc1ccc(NC(=O)/C(=C\c2ccc(OC(C)=O)c(OC)c2)NC(C)=O)cc1	-2%	10µM*	11%	-14%	-23%[10 µM]	-13
SMILES	CBFb-RUNX1 inh	ALDH1A1 inh	HTT aggregate	HPGD inh	HTT cytoprotect	PNC inhibitor
CC(NC(=O)c1ccccc1NC(=O)c1ccccc1)C(=O)N1CCOCC1 (configuration not stated)	6%	-13%	-9%	0%	-22%[10 µM]	-97*
Cc1cn([C@H]2C[C@H](O)[C@@H](COC(N)=O)O2)c(=O)[nH]c1=O	.	19%[13.5 µM]	.	-2%	3%[10 µM]	.
CCOc1cc(/C=C2/NC(=S)NC2=O)ccc1OCc1ccc([N+](=O)[O-])cc1	?	2%	-8%	-9%	-34%[10 µM]	34
COc1cc(OC)cc([C@H](CNc2ncnc3c2ncn3[C@@H]2O[C@@H](CO)[C@H](O)[C@@H]2O)c2ccccc2C)c1	.	.	.	.	23%[1.9 µM]	.
CN1CCN(C(=S)SCc2nc(N)nc(Nc3ccc(F)cc3)n2)CC1	-7%	-13%	-11%[9.22 µM]	.	-45%	.
COC(=O)c1cc(C)sc1NC(=O)CCCC(=O)O	-27%	0%	-3%	-13%	-11%	-119*
C/C(N)=C(/C#N)C(=O)CSc1nnc(Nc2ccccc2C)s1	-9%	?	3%	28µM*	-19%	17
CCOC(=O)c1c(NC(=S)N2CCOCC2)sc2c1CCN(C(=O)OCC)C2	-7%	.	21%[9.22 µM]	.	-2%[10 µM]	.
Cc1ccccc1NC(=S)Nc1cccc2cnccc12	7%	?	12%	.	-23%	.
O=C(NCc1ccccc1)c1cccc(COc2ccccc2Cl)c1	9%	3%	-17%	?	-27%	-6
Cc1ccc(-c2csc(=S)n2CC(=O)OCC(=O)NC(C)C(C)C)cc1 (configuration not stated)	-6%	1.6µM*	-2%	-15%	-42%	-5
COc1cccc(C(=O)Nc2cccc(C(=O)N3CCOCC3)c2)c1	6%	-5%	1%	-13%	-27%[0.074 µM]	0
O=C(CSc1nc2ccccc2n1CCc1ccccc1)c1ccc(O)c(O)c1	.	14µM*	?	.	-14%[10 µM]	.
O=C(c1ccc(COc2ccccc2[N+](=O)[O-])o1)N1CCCCCC1	3%	-15%	5%	25µM*	8%	?
CCCCN(C(=O)CSc1cc(C)c2ccc(OC)cc2n1)c1c(N)n(Cc2ccccc2)c(=O)[nH]c1=O	-2%	?	31%	-9%	11%[10 µM]	11

Compound activity (PubChem)
